Article PMC5540273 (PLoS ONE, 2017)

Columns and labels:
Conditions in all cases: concentration: 1 μM, replicates: in singlicate; n = 1
[1] = test system: PIK3C2G
[2] = test system: PIK3CA
[3] = test system: PIK3CB
[4] = test system: PIK3CD
[5] = test system: PIK3CG
[6] = test system: T1, PIK4CB
T1 construct: gene PI4KB

[7] = test system: PIKFYVE
[8] = test system: PIM1
[9] = test system: PIM2
[10] = test system: PIM3
[11] = test system: PIP5K1A
[12] = test system: PIP5K1C
[13] = test system: PIP5K2B
[14] = test system: T2, PIP5K2C
T2 construct: gene PIP4K2C

[15] = test system: T3, PKAC-alpha
T3 construct: gene PRKACA

[16] = test system: T4, PKAC-beta
T4 construct: gene PRKACB

[17] = test system: PKMYT1
[18] = test system: PKN1
[19] = test system: PKN2
[20] = test system: PLK1
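Note: KINOMEscan kinase panel screen.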

SMILES	%Inh [1]	%Inh [2]	%Inh [3]	%Inh [4]	%Inh [5]	%Inh [6]	%Inh [7]	%Inh [8]	%Inh [9]	%Inh [10]	%Inh [11]	%Inh [12]	%Inh [13]	%Inh [14]	%Inh [15]	%Inh [16]	%Inh [17]	%Inh [18]	%Inh [19]	%Inh [20]
Cl.c1ccc(-c2ccc3c(Nc4ccc5[nH]ccc5c4)ccnc3c2)nc1 [GW440138]	0%	0%	37%	2%	0%	0%	16%	0%	0%	0%	50%	66%	8%	65%	0%	0%	0%	0%	0%	0%
Cl.NC(=O)c1cccc(Nc2nccc(Nc3ccc(Oc4c(Cl)cccc4Cl)c(Cl)c3)n2)c1 [GW659009]	0%	0%	0%	4%	0%	0%	0%	13%	0%	4%	0%	19%	97.4%	64%	0%	0%	0%	59%	0%	0%
Nc1ncc(-c2cccnc2)c2scc(-c3ccc4c(c3)CCN4C(=O)Cc3ccccc3)c12 [GSK683281]	0%	0%	0%	0%	0%	0%	0%	0%	0%	0%	0%	17%	19%	0%	31%	13%	13%	30%	18%	5%
CN(C)Cc1ccc(-c2ccc3c(Nc4ccc(Oc5ccccn5)cc4)ccnc3c2)o1 [GW567148]	0%	0%	0%	0%	0%	0%	0%	0%	0%	0%	33%	18%	0%	49%	0%	0%	0%	0%	0%	0%
Cc1cccc(NC(=O)Nc2ccc(Oc3ncnc4ccn(C)c34)cc2)c1	0%	0%	0%	0%	0%	0%	40%	0%	0%	0%	0%	49%	2%	32%	0%	0%	0%	0%	0%	0%
NCCCC(NC(=O)c1cc(Br)c(-c2ccnc3[nH]ccc23)s1)c1ccccc1.O=C(O)C(F)(F)F.O=C(O)C(F)(F)F (stereo not shown) [GSK1287544]	0%	0%	100%	0%	0%	0%	0%	59%	93%	22%	72%	42%	60%	28%	99.4%	99.2%	0%	18%	58%	0%
COc1cccc(C2=C(Nc3ccc(Cl)c(C(=O)O)c3)C(=O)NC2=O)c1 [SB-390769]	100%	10%	93.3%	0%	0%	0%	21%	0%	0%	0%	19%	60%	0%	28%	0%	6%	4%	0%	0%	0%
Cc1cccc(Nc2nc(N[C@H]3CCNC3)ncc2C(N)=O)c1.Cl [GSK2197149]	0%	0%	0%	0%	0%	8%	0%	28%	68%	76%	47%	76%	65%	0%	19%	0%	0%	3%	14%	0%
O=C(Nc1cccc(-c2nn3ccccc3c2-c2ccnc(Nc3cccc(C(F)(F)F)c3)n2)c1)c1c(F)cccc1F [GSK292658]	22%	0%	0%	0%	0%	8%	1%	0%	0%	0%	0%	0%	5%	10%	0%	13%	0%	11%	0%	0%
Fc1ccc(-c2ncn(C3CCNCC3)c2-c2ccnc(Oc3ccc(-c4ccccc4)cc3)n2)cc1 [SB-245391]	39%	40%	40%	73%	39%	31%	15%	23%	4%	16%	14%	24%	0%	20%	35%	31%	9%	0%	18%	35%
CCS(=O)(=O)c1ccc(OC)c(Nc2nccc(-c3c(-c4cccc(NC(=O)c5c(F)cccc5F)c4)nn4ncccc34)n2)c1 [GSK326180]	0%	0%	0%	0%	3%	7%	0%	0%	0%	0%	0%	8%	0%	40%	0%	0%	0%	0%	0%	0%
Nc1n[nH]c2cnc(-c3ccccc3)cc12 [SB-642124]	0%	0%	0%	0%	0%	14%	0%	38%	0%	13%	40%	0%	32%	18%	0%	0%	15%	0%	31%	0%
CCn1c(-c2nonc2N)nc2c(C#CC(C)(C)O)nc(OC[C@H](N)c3ccccc3)cc21 [GSK943949]	11%	0%	0%	0%	0%	0%	60%	0%	23%	0%	0%	90.8%	0%	0%	98%	97.7%	19%	90.8%	19%	0%
Oc1cc(Nc2ccnc3cc(I)ccc23)ccc1F [GW552771]	0%	0%	0%	19%	0%	20%	13%	8%	0%	0%	8%	13%	0%	30%	0%	0%	0%	19%	0%	0%
c1ccc(-c2n[nH]cc2Nc2ccnc3ccccc23)nc1 [GW694077]	15%	0%	0%	0%	14%	95.7%	0%	81%	7%	79%	10%	73%	54%	72%	0%	0%	0%	7%	0%	0%
Cc1ccc(F)c(C(=O)Nc2cccc(-c3nn4ccccc4c3-c3ccnc(Nc4cccc(F)c4)n3)c2)c1F [GSK361061]	0%	0%	0%	0%	0%	0%	0%	24%	0%	7%	0%	6%	15%	0%	13%	29%	17%	0%	17%	19%
COc1ccc(CNC(=O)NC2CCN(c3ccnc(Nc4ccc(F)cc4)n3)CC2)cc1 [GSK1379788]	0%	0%	0%	0%	0%	0%	6%	0%	0%	0%	5%	57%	4%	9%	0%	0%	0%	0%	0%	0%
COc1ccc(Nc2nccc(NCCNC(=O)c3cc4ccccc4s3)n2)cc1 [GSK1379896]	0%	0%	32%	0%	0%	0%	0%	8%	0%	2%	0%	48%	22%	24%	0%	0%	0%	0%	0%	7%
O=C(Nc1cccc(-c2nn3ncccc3c2-c2ccnc(Nc3ccccc3)n2)c1)c1c(F)cccc1F [GSK198271]	0%	0%	0%	0%	0%	6%	0%	16%	0%	5%	0%	0%	11%	27%	5%	2%	7%	8%	0%	3%
Cc1ccc(C(=O)N2CC[C@@H](O)C2)cc1-n1c(C)cc(OCc2ccc(F)cc2F)c(Br)c1=O	0%	0%	0%	0%	0%	0%	28%	0%	7%	1%	0%	50%	0%	38%	3%	0%	0%	16%	0%	0%
